These results are taken from paper PMC7862700, “An all-to-all approach to the identification of sequence-specific readers for epigenetic DNA modifications on cytosine”.

Common to all, as to assay: DAPPL (digital affinity profiling via proximity ligation, sequencing); 10 mM Tris-HCl pH 7.5, 50 mM NaCl, 1 mM DTT, 4% glycerol, room temperature, 30 min; GST-TFs on glutathione beads, 16-mer random dsDNA library, 0.1% formaldehyde crosslink after washing; high values mean tight binding
Assay [1] concerns the target T1, FEV (Homo sapiens, UniProt Q99581 1-238).
T1 sequence: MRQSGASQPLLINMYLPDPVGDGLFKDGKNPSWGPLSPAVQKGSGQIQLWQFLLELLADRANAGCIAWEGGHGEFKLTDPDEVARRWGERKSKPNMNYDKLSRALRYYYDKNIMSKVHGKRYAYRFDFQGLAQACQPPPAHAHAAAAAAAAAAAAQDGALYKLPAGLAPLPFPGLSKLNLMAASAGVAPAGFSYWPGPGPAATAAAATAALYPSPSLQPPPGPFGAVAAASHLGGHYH
The settings on record: protein: recombinant; tags: N-terminal GST; dsDNA, one strand shown. The essentials:
(§1)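 Human transcription factors fused to GST were expressed in yeast, captured on glutathione beads, given DNA barcodes and pooled with a GST-only negative control. Pools were incubated with 200 nmole of a 16-mer random double-stranded DNA library in Tris/NaCl/DTT/glycerol buffer at room temperature for 30 min. They were then washed, crosslinked with 0.1% formaldehyde, proximity-ligated (BsaI/T4 ligase, 1 h, 37 °C), PCR-amplified and sequenced on an Illumina NextSeq500. Binding signal is each 6-mer's read frequency for a factor divided by its frequency for the GST control.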

Assay [2] addresses ETV5 (Homo sapiens, UniProt P41161 1-510). The conditions noted are these: protein: recombinant; tags: N-terminal GST; dsDNA, one strand shown. The essentials: as §1
Assay [3] deals with HSF1 (Homo sapiens, UniProt Q00613 1-529). The conditions noted are these: protein: recombinant; tags: N-terminal GST; chain copies: 3; dsDNA, one strand shown. An outline of the steps:
as §1

In assay [4] the target is T2, SPIC (Homo sapiens, UniProt Q8N5J4 1-248).
T2 sequence: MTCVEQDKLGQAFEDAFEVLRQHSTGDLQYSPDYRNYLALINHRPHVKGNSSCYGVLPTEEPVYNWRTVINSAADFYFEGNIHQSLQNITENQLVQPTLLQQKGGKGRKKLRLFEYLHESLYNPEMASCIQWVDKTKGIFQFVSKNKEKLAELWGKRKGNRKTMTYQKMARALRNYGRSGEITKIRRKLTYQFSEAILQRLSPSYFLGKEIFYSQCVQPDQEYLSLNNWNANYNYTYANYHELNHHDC
The conditions noted are these: protein: recombinant; tags: N-terminal GST; dsDNA, one strand shown. An outline of the steps: as §1

Assay [5] deals with ELF4 (Homo sapiens, UniProt Q99607 1-663). The conditions noted are these: protein: recombinant; tags: N-terminal GST; dsDNA, one strand shown. The essentials: as §1
Sequence of ELF4 (Q99607 whole entry): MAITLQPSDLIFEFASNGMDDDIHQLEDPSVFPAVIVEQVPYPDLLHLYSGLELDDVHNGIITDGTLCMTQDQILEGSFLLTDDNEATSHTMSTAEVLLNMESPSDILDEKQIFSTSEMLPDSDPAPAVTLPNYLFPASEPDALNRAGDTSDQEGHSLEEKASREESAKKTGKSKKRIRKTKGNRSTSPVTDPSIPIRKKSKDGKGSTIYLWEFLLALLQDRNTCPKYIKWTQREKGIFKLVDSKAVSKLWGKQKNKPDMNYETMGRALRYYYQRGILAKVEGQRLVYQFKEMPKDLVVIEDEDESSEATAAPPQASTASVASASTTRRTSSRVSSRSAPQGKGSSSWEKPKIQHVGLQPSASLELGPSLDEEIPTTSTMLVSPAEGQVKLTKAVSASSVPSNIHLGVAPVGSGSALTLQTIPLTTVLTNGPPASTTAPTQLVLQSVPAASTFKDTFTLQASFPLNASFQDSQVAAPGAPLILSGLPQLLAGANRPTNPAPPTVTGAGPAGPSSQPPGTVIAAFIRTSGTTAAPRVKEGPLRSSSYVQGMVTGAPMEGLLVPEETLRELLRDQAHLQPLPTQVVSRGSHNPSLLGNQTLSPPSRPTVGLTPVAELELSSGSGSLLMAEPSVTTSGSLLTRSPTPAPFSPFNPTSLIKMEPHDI
Assay [6] addresses T3, ELK4 (Homo sapiens, UniProt P28324-2 1-405).
T3 sequence: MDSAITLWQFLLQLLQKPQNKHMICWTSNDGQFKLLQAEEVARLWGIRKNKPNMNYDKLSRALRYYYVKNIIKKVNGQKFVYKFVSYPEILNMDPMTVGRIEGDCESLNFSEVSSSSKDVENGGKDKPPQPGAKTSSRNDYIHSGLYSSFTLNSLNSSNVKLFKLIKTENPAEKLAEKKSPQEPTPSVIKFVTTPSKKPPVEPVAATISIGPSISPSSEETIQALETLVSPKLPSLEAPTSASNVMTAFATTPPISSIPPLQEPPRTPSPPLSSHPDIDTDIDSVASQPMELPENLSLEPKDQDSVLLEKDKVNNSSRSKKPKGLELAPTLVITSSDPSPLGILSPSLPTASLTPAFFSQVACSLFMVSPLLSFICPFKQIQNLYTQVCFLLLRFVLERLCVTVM
The settings on record: protein: recombinant; tags: N-terminal GST; dsDNA, one strand shown. The essentials: as §1

Assay [7] concerns the target T4, ETV2 (Homo sapiens, UniProt O00321 1-342).
T4 sequence: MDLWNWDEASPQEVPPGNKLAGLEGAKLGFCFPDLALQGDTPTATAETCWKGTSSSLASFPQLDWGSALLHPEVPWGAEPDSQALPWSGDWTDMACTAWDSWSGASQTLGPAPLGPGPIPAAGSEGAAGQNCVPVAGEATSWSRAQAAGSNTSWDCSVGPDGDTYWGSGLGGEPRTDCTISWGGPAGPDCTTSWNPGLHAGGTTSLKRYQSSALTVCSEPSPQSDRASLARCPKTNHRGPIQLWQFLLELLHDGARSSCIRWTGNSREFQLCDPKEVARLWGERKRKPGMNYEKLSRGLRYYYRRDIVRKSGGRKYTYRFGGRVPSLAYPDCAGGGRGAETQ
The settings on record: protein: recombinant; tags: N-terminal GST; dsDNA, one strand shown. The essentials:
as §1

In assay [8] the target is T5, ELF3 (Homo sapiens, UniProt P78545 1-371).
T5 sequence: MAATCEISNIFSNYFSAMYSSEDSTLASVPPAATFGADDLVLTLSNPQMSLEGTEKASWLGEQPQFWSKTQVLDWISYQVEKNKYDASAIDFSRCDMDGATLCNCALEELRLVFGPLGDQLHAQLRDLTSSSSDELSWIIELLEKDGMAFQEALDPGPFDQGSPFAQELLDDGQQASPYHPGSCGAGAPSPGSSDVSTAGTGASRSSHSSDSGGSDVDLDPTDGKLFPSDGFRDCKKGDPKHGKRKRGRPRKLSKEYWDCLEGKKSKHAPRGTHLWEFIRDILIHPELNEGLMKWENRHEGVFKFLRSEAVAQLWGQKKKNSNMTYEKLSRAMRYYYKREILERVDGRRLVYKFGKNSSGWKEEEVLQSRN
The conditions noted are these: protein: recombinant; tags: N-terminal GST; dsDNA, one strand shown. An outline of the steps: as §1

For assay [9], the target named is CRX (Homo sapiens, UniProt O43186 1-299). The conditions noted are these: protein: recombinant; tags: N-terminal GST; dsDNA, one strand shown. The essentials: as §1
Sequence of CRX (O43186 whole entry): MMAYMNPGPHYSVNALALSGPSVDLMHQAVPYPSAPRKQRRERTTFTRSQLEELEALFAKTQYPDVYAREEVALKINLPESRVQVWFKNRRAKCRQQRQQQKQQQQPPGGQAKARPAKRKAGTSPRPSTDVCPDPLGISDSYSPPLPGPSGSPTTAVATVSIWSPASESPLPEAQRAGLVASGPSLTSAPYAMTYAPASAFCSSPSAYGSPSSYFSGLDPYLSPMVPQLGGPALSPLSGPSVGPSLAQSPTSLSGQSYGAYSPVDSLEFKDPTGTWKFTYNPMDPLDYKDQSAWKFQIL
Assay [10] addresses ETV1 (Homo sapiens, UniProt P50549 1-477). The conditions noted are these: protein: recombinant; tags: N-terminal GST; dsDNA, one strand shown. An outline of the steps:
as §1

Assay [11] deals with T6, ERF (Homo sapiens, UniProt P50548 1-548).
T6 sequence: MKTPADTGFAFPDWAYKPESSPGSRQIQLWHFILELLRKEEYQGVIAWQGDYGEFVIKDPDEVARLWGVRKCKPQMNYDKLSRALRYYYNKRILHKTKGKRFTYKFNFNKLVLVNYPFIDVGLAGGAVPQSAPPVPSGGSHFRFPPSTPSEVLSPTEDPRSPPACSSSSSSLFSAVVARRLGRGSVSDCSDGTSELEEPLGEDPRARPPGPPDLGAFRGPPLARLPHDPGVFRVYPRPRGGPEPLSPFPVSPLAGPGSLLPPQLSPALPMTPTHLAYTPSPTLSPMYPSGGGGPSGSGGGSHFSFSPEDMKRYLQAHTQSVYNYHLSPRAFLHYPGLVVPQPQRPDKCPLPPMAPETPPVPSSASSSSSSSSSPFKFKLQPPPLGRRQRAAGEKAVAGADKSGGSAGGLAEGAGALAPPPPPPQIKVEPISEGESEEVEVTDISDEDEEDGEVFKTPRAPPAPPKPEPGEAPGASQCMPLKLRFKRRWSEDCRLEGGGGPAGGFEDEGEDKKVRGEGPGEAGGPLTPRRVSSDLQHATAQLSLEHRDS
The conditions noted are these: protein: recombinant; tags: N-terminal GST; dsDNA, one strand shown. The essentials: as §1

Assay [12] concerns the target T7, ETV3L (Homo sapiens, UniProt Q6ZN32 1-361).
T7 sequence: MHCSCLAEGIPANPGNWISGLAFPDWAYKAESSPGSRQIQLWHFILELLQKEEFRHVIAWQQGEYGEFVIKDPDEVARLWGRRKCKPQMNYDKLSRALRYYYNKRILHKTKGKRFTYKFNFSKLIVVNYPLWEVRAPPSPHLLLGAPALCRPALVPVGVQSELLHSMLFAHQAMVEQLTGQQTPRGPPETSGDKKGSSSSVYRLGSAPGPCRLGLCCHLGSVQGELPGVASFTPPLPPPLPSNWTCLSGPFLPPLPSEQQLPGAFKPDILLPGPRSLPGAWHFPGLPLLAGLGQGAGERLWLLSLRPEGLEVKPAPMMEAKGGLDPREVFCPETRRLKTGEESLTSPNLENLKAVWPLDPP
The settings on record: protein: recombinant; tags: N-terminal GST; dsDNA, one strand shown. The essentials: as §1

Assay [13] has as its target T8, ETS2 (Homo sapiens, UniProt P15036 1-469).
T8 sequence: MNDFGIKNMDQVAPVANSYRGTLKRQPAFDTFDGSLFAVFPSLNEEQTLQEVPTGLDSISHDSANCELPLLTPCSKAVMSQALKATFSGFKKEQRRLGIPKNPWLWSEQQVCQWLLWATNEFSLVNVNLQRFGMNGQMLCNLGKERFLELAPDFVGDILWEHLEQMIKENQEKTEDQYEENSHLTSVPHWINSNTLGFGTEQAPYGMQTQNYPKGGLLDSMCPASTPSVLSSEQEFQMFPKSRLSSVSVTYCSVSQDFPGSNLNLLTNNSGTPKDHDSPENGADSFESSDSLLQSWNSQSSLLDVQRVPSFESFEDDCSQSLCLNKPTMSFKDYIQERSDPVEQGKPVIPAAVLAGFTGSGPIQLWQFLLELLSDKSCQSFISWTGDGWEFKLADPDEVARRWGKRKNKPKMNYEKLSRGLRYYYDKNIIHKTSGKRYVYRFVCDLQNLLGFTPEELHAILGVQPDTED
The settings on record: protein: recombinant; tags: N-terminal GST; dsDNA, one strand shown. The essentials:
as §1

Assay [14] deals with T9, SPDEF (Homo sapiens, UniProt O95238 1-335).
T9 sequence: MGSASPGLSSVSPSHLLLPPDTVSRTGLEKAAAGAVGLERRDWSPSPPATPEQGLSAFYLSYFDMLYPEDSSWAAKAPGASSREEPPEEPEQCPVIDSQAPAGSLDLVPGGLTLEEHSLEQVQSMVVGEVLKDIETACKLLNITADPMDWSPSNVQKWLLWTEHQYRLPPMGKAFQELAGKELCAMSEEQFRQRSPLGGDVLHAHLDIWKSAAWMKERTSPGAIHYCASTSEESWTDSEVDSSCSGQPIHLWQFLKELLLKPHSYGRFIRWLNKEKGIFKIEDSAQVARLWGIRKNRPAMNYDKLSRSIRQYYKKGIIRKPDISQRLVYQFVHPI
The conditions noted are these: protein: recombinant; tags: N-terminal GST; dsDNA, one strand shown. An outline of the steps: as §1

In assay [15] the target is T10, ETV7 (Homo sapiens, UniProt Q9Y603 1-341).
T10 sequence: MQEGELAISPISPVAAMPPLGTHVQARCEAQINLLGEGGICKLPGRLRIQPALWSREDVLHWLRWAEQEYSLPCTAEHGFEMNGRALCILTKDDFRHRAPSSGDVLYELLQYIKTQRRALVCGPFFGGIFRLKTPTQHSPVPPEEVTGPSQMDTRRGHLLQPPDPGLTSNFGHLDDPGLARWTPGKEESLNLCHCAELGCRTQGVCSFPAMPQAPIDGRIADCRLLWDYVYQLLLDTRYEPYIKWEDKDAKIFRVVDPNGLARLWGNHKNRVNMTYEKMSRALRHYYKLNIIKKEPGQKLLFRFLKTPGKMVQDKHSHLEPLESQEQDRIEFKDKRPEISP
The conditions noted are these: protein: recombinant; tags: N-terminal GST; dsDNA, one strand shown. The essentials: as §1

Assay [16] deals with T11, ELF5 (Homo sapiens, UniProt Q9UKW6-2 1-255).
T11 sequence: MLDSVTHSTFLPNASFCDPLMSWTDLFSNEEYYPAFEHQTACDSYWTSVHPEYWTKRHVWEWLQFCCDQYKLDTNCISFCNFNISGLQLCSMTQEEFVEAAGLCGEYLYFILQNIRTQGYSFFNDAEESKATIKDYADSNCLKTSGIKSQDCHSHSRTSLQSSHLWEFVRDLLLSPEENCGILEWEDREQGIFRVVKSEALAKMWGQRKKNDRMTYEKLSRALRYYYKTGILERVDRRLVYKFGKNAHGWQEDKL
The settings on record: protein: recombinant; tags: N-terminal GST; dsDNA, one strand shown. An outline of the steps:
as §1

Assay [17] addresses T12, ETV3 (Homo sapiens, UniProt P41162-2 1-143).
T12 sequence: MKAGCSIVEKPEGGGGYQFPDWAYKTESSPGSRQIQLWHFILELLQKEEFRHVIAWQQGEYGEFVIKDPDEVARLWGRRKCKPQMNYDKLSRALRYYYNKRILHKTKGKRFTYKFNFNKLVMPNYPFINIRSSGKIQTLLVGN
The settings on record: protein: recombinant; tags: N-terminal GST; dsDNA, one strand shown. The essentials: as §1

The target of assay [18] is ETV6 (Homo sapiens, UniProt P41212 1-452). The settings on record: protein: recombinant; tags: N-terminal GST; dsDNA, one strand shown. An outline of the steps: as §1
Sequence of ETV6 (P41212 whole entry): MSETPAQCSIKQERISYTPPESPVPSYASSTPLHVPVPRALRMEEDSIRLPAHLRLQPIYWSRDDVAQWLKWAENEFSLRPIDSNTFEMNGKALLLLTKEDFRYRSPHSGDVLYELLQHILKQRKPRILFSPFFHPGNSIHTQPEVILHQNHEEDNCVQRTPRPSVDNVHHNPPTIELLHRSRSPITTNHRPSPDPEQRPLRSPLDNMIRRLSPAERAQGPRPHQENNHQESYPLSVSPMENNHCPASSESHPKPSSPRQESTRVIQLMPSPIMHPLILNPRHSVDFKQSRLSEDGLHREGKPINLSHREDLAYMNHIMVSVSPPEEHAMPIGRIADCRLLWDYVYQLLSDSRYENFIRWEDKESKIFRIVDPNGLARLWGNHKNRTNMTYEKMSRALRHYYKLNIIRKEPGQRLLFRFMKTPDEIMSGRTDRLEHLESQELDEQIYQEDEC

Sequence of HSF1 (Q00613 whole entry): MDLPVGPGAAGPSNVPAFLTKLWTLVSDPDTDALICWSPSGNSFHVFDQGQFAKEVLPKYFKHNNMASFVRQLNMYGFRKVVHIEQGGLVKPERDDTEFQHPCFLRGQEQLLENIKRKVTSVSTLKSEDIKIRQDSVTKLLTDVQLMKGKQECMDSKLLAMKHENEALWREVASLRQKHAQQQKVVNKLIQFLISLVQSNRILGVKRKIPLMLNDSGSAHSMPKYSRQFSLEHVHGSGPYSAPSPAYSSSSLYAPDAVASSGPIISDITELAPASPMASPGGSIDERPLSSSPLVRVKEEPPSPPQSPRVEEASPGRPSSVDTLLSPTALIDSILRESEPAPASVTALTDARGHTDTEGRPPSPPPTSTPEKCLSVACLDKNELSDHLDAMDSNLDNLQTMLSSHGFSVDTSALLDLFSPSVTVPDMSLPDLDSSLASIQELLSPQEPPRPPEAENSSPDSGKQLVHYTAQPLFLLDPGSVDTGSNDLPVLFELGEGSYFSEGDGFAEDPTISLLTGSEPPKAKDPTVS
Sequence of ETV1 (P50549 whole entry): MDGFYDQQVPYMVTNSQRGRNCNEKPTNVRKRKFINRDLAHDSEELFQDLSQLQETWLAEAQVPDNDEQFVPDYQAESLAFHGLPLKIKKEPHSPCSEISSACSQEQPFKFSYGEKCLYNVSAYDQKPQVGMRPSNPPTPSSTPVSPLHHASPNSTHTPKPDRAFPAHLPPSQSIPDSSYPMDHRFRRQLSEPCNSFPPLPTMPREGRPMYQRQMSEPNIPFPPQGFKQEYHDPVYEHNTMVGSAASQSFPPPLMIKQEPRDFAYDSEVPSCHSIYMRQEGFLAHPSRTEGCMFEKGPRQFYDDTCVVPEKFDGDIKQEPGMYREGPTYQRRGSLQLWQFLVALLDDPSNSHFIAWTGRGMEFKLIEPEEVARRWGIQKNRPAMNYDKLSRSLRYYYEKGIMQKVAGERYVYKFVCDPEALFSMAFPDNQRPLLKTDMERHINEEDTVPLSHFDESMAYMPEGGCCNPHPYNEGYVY
Sequence of ETV5 (P41161 whole entry): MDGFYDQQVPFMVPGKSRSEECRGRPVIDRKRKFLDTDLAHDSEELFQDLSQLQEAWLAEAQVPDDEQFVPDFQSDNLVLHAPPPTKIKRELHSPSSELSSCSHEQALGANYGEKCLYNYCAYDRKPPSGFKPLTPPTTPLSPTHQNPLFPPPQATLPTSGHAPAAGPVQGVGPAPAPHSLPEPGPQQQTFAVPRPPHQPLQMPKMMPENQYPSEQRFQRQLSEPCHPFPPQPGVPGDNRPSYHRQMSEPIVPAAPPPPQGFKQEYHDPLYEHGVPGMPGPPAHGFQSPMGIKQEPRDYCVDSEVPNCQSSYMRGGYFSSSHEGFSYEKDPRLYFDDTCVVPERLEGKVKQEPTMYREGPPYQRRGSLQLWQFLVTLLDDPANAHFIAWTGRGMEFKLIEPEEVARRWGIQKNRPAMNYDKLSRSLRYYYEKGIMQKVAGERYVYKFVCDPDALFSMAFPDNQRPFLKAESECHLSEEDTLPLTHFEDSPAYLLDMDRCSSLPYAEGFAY

On to TGCTCT, for which the binding signal in assay [1] is 1.37 fold enrichment (6-mer frequency, TF over GST control); in assay [2], 1.37 fold enrichment (6-mer frequency, TF over GST control); in [3] it was 1.3 fold enrichment (6-mer frequency, TF over GST control); in [4], 1.2 fold enrichment (6-mer frequency, TF over GST control); in assay [5] it was 1.36 fold enrichment (6-mer frequency, TF over GST control); in [6], 1.38 fold enrichment (6-mer frequency, TF over GST control). The binding signal in [7] is 1.47 fold enrichment (6-mer frequency, TF over GST control); in [8], 1.36 fold enrichment (6-mer frequency, TF over GST control); in [9], 1.24 fold enrichment (6-mer frequency, TF over GST control); in [10] it was 1.33 fold enrichment (6-mer frequency, TF over GST control); in assay [11] it was 1.35 fold enrichment (6-mer frequency, TF over GST control); in [12], 1.37 fold enrichment (6-mer frequency, TF over GST control). Besides, the binding signal in assay [13] was 1.4 fold enrichment (6-mer frequency, TF over GST control); in [14], 1.17 fold enrichment (6-mer frequency, TF over GST control); in assay [15], 1.24 fold enrichment (6-mer frequency, TF over GST control); in assay [16] it was 1.27 fold enrichment (6-mer frequency, TF over GST control); in [17], 1.29 fold enrichment (6-mer frequency, TF over GST control); in assay [18] it was 1.31 fold enrichment (6-mer frequency, TF over GST control).
